“And” between values parts separate entries of the source, which are not always exact repeats. Equal values may be shown once.
target: Tyrosine-protein kinase JAK2 (Homo sapiens) (UniProt O60674); conditions: at 1 µM
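Further: mean JAK2 inhibition from the GSK PKIS screen, compounds tested at 1 µM.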

Tyrosine-protein kinase JAK2 (Homo sapiens), sequence (O60674 whole entry): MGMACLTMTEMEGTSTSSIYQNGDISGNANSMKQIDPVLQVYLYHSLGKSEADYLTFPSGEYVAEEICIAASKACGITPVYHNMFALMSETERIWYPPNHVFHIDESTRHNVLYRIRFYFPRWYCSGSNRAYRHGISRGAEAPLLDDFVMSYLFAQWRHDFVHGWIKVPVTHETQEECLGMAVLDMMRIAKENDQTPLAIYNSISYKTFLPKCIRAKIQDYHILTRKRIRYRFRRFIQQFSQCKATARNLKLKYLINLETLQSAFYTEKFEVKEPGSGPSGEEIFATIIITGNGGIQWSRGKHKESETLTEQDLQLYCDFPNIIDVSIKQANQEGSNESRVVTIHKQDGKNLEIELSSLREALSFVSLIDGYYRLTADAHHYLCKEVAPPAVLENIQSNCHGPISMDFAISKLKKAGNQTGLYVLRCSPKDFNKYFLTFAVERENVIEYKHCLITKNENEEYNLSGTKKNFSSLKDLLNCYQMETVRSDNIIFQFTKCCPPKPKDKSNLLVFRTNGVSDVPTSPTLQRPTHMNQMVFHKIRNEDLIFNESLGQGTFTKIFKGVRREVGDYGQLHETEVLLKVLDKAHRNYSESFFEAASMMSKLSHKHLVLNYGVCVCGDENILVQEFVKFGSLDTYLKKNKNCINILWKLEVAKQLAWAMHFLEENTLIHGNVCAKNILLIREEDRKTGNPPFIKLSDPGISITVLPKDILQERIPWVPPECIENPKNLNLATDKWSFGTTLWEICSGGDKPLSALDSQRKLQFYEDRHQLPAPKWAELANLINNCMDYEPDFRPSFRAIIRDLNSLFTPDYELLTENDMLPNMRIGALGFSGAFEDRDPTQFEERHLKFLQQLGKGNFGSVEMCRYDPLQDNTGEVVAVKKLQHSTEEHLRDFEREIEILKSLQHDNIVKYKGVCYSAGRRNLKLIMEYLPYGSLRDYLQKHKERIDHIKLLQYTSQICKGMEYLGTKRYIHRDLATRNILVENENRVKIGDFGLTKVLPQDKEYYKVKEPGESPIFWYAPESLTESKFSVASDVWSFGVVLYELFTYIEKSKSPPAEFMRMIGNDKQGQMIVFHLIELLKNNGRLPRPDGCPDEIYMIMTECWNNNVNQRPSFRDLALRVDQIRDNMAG

Row | Compound | inhibition
1 | O=C(O[C@H]1CN[C@H](C#Cc2cc3ncnc(Nc4ccc5c(cnn5Cc5ccccc5)c4)c3s2)C1)N1CCOCC1 | -1.59%
2 | COc1ccc(Nc2ncc(-c3ccccc3)o2)cc1OC | 3.43%
3 | COc1cc(N2CCN(C(C)C)CC2)ccc1Nc1nc(Nc2cccc(F)c2C(=O)O)c2cc[nH]c2n1 | 2.37%
4 | COc1ccccc1-c1cc(/C=C2\C(=O)Nc3ncc(Br)cc32)cc(Br)c1O | 3.2%
5 | FC(F)(F)CNc1nccc(-c2cnn3ncccc23)n1 | -0.82%
6 | CN1CCC(n2cnc(-c3ccc(F)cc3)c2-c2ccnc(NCCO)n2)CC1 | 1.42%
7 | CS(=O)(=O)CCNCc1ccc(-c2ccc3ncnc(Nc4ccc(OCc5cccc(C(F)(F)F)c5)cc4)c3c2)o1 | 3.35%
8 | COc1c(C(N)=O)cc(-c2ccc(Cl)cc2)cc1-c1ccc(S(N)(=O)=O)cc1 | 3.05%
9 | Cc1nnc(-c2cccc(-c3ccc(C(=O)NCC4CC4)cc3)c2)o1 | 2.79%
10 | O=C(O[C@H]1CN[C@H](C#Cc2cc3ncnc(Nc4ccc5c(ccn5Cc5cc(F)ccc5F)c4)c3s2)C1)N1CCOCC1 | 1.6%
11 | CS(=O)(=O)Nc1ccc(-c2ccc3c(NC(=O)C4CC4)n[nH]c3c2)cc1 | 2.88%
12 | CN1CCC(C(=O)Nc2n[nH]c3nc(-c4ccc(O)cc4)c(Br)cc23)CC1 | 1.49% and 1.42%
13 | O=C(O[C@H]1CN[C@H](C#Cc2cc3ncnc(Nc4ccc(OCc5cccc(F)c5)c(Cl)c4)c3s2)C1)N1CCOCC1 | 1.3%
14 | CCCNc1cccc(-n2ncc3c(N/N=C/c4ccncc4)ncnc32)c1 | 14.7%
15 | COc1cccc(Nc2nccc(-c3cnn4ncccc34)n2)c1 | 29.2%

From ChEMBL document CHEMBL1961873, “Compounds: GSK PKIS; Assays: Nanosyn kinase panel” (2012)
